For 95 molecules, cytotoxicity results are on record in PubChem BioAssay AID430 (Sanford-Burnham Center for Chemical Genomics, 2006).

Each structure is given as a SMILES string. About 1,100 (1.7%) of roughly 63,000 compounds were called active. Rule as the data show it: active = cytotoxicity above about 50%; inactive = the rest. Shown is part of a subset that was picked to be rich in actives. Measured potencies and affinities stand elsewhere.

The assay can be described thus: HPDE-C7 pancreatic duct cell viability loss – fluorescence, HTS (AID 430).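 Also: cells exposed to compound for 48 hours before viability readout; 0% = vehicle and 100% = reference cytotoxic drug.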 Particulars: HPDE-C7 pancreatic duct cells viability, at 10 µM, stronger effect = higher value.
For `CCOc1ccc2[nH]c(=O)c(CN(Cc3ccco3)C(=O)c3ccc(Br)cc3)cc2c1`, the cytotoxicity is 22.7% (inactive). Then `CCOc1ccc(-c2noc(=O)[nH]2)cc1`, with 0.9% (inactive).

Take `c1ccc(Cn2nnc3c(N4CCN(Cc5ccc6c(c5)OCO6)CC4)ncnc32)cc1`: the cytotoxicity was 11.9% (inactive). Then `Cc1cc(C)n2c(Br)c(CSc3nc4ccccc4o3)nc2n1`, with 3.3% (inactive).

Regarding `Brc1ccc(C2=Nn3c(nnc3-c3n[nH]c4c3CCC4)SC2)cc1`, the cytotoxicity was 61.4% (active). Take `COc1cc(C2C3=C(CC(c4ccco4)CC3=O)Nc3ccccc3N2C(C)=O)cc(OC)c1OC` (stereo not given): the cytotoxicity was -7.9% (inactive).

Turning to `CCOC(=O)n1ccc(C(=O)Nc2ccccc2F)n1`, the cytotoxicity was -0.9% (inactive). Then `COc1ccccc1Cn1c(=O)c2ccccc2n2c(SCC(=O)N3CCCCC3)nnc12`, with -4.5% (inactive); and `COc1cc2c(cc1OC)CN(C(=O)c1ccccc1C(=O)O)CC2`, with -15.6% (inactive). Under `COc1ccc(S(=O)(=O)n2nc(OC(=O)c3ccccc3)cc2N)cc1` stands 1.9% (inactive); under `CCOc1ccc2nc(C(C)O)[nH]c2c1` (stereo not given), -5.7% (inactive). Under `CCCCCc1cc(O)c2c(C)cc(=O)oc2c1` stands 50.3% (active); under `O=C(COC(=O)CCOc1ccccc1)Nc1ccc(Cl)cn1`, 0.1% (inactive).

For `CC(C)c1ccc2c(c1)C(=O)NC(C)(C)C2`, the cytotoxicity was 1.8% (inactive). Then `CNC(=O)/C(=N\O)c1ccccc1`, with -14.1% (inactive); and `O=C(NCc1cccs1)c1cc2ccccc2o1`, with -2.4% (inactive); and `CC(C)c1nc2sc3c(NCc4ccco4)ncnc3c2c2c1COC(C)(C)C2`, with -10.3% (inactive). Under `CSc1nc(N2CCN(CCO)CC2)c2sc3nc(-c4ccco4)c4c(c3c2n1)CCC4` stands -8.6% (inactive); under `CCc1ccccc1N(CC(=O)N1CCN(c2ccccc2)CC1)S(C)(=O)=O`, -3% (inactive).

Consider `Cc1cc(NC(=O)CSc2nnc3c(C)cc4cc(C)c(C)cc4n23)no1`, for which the cytotoxicity was 6.8% (inactive). Under `c1ccc2c(c1)oc1c(NCCN3CCOCC3)ncnc12` stands 6.2% (inactive); under `CCCC(=O)c1ccc(N2CCN(C(=O)c3ccc(Br)cc3)CC2)c(F)c1`, -6.3% (inactive).

`Cc1noc(C(=O)N2CCN(c3ccc(F)cc3)CC2)c1Cl`: the cytotoxicity is -11.2% (inactive). Under `CCOCCCNS(=O)(=O)c1ccc2c(c1)CCN2C(=O)CC` stands -23.1% (inactive); under `O=C1NC2(CCCC2)N=C1c1ccc(Cl)cc1`, -2.7% (inactive); under `COc1cccc(NC(=O)N2CCN(c3ccc(C(F)(F)F)cn3)CC2)c1`, 1% (inactive). Then `CCCOC(=O)C1C2C=CC3(CN(c4ccc(Cl)c(F)c4)C(=O)C13)O2` (stereo not given), with -15.1% (inactive); and `CCC(C)N(C(=O)COC(=O)c1cn(CC)c2nc(C)ccc2c1=O)C1CCS(=O)(=O)C1` (stereo not given), with -10.6% (inactive).

Consider `CCCc1nc2sc3c(c2c(=O)n1N)CCC3`, for which the cytotoxicity was 3% (inactive). Then `CCOc1ccccc1NC(=O)CN(c1ccc(C)cc1)S(=O)(=O)c1c(C)n[nH]c1C`, with 52.3% (active). Under `CCOC(=O)C1=C(N)N(c2ccccc2Oc2ccccc2)C(=O)C1` stands 3.7% (inactive). Then `Clc1ccc(C2=Nn3c(nnc3-c3n[nH]c4c3CCC4)SC2)cc1`, with 46.1% (inactive). As to `CC(=O)C1=C(O)C(=O)N(Cc2ccco2)C1c1ccc(F)cc1` (stereo not given), the cytotoxicity is -1.4% (inactive). Under `CC1CCCCN1S(=O)(=O)c1ccc(NC(=O)c2cccs2)cc1` (stereo not given) stands 52.1% (active); under `Cc1ccc(-c2cc(-c3ccc(C)o3)nc(N)c2C#N)cc1`, 20.9% (inactive); under `CC(C)(C)c1ccc(C(=O)CCCSC2=C(C#N)C(c3ccco3)C3=C(CCCC3=O)N2)cc1` (stereo not given), 38.2% (inactive). Then `CC(C)C(c1nnnn1CC1CCCO1)N1CCN(Cc2ccc3c(c2)OCO3)CC1` (stereo not given), with -3.2% (inactive).

In the case of `COc1ccc(S(=O)(=O)CCC(=O)Nc2c(C)n(C)n(-c3ccccc3)c2=O)cc1`, the cytotoxicity was -10.2% (inactive). Under `COC(=O)Cc1cc(=O)n(-c2nc3ccccc3[nH]2)[nH]1` stands -3% (inactive); under `COc1ccc(C2CC(=O)c3c([nH]c(C(=O)OC(C)C)c3C)C2)cc1OC` (stereo not given), -7.1% (inactive). Then `N#Cc1nc(COc2ccc(-c3ccccc3)cc2)oc1NCc1cccnc1`, with 61.9% (active); and `Cc1cc2n(n1)C(c1sccc1C)Nc1c(C)cccc1-2` (stereo not given), with -3.2% (inactive).

For `CCCC(=O)Nc1ccccc1-c1nnn(CC(=O)Nc2ccc(OC)cc2)n1`, the cytotoxicity was -30.9% (inactive).

Take `Cc1ccc(S(=O)(=O)NCCCN2CCOCC2)cc1C`: the cytotoxicity was -25% (inactive). Then `CCOC(=O)c1[nH]nc(C(=O)c2ccc(Br)cc2)c1O`, with -10.7% (inactive); and `O=C(O)c1ccc(CNC(=O)c2ccc(Br)o2)cc1`, with 0.5% (inactive); and `CCN(CCNC(=O)C1CCCN(Cc2nc(-c3ccc(OC)cc3)oc2C)C1)c1ccccc1` (stereo not given), with 67.8% (active). Under `COc1ccc2cc(CN(Cc3ccco3)Cc3nnnn3C3CCCCC3)c(=O)[nH]c2c1` stands 23.1% (inactive).

In the case of `COc1ccc(C2=CC(c3ccc(C)cc3)n3nnnc3N2)cc1` (stereo not given), the cytotoxicity is -1.9% (inactive).

On to `O=C(Nc1ccc2nc(-c3ccccc3)oc2c1)c1ccco1`, for which the cytotoxicity was 68.7% (active). Under `C=C1c2ccc(C)cc2NC(=O)N1c1ccccc1` stands -11.1% (inactive); under `COc1ccc(/C=N/n2cc(-c3ccc(OC)cc3)nc2N)cc1`, -8.1% (inactive). Under `CCOC(=O)CSC1=C(C#N)C(c2ccc(F)cc2)C(C(C)=O)=C(C)N1` (stereo not given) stands 0.3% (inactive). Then `Cc1nc(NC2=NCN(Cc3ccc4c(c3)OCO4)CN2)nc2ccccc12`, with 2.1% (inactive); and `Nc1nonc1C(=O)NC(c1ccccc1)c1ccccc1`, with 3.4% (inactive); and `O=C(CSc1nc2cc(Cl)ccc2s1)NC(=O)NCc1ccco1`, with -4.7% (inactive). As to `Cc1cc(Nc2cc(C)on2)n2ncnc2n1`, the cytotoxicity was 1.6% (inactive). Then `Cc1ccc2cc3cc(C(=O)N4CCN(C(=O)c5ccco5)CC4)sc3nc2c1`, with -0.9% (inactive). Consider `Cn1cc(/C=N/n2cnc3sc4c(c3c2=O)CCCC4)c2ccccc21`, for which the cytotoxicity was 21.2% (inactive). Regarding `Cc1c(Cl)cccc1NC(=O)CC(C(=O)O)C1CCCO1` (stereo not given), the cytotoxicity is 7.8% (inactive). Turning to `Cn1c(NCCCO)nc2c(c1=O)C1(CCCCC1)Cc1ccccc1-2`, the cytotoxicity was 53.9% (active). Then `CCOCCCNC(=O)C(c1ccc(OC)cc1)N(Cc1ccc2c(c1)OCO2)C(=O)CNC(C)=O` (stereo not given), with -6.5% (inactive); and `Cc1ccccc1Cc1c(C)nc2nc(SCC(=O)NCc3ccco3)nn2c1C`, with 12% (inactive).

As for `CCCS(=O)(=O)N1CCCC(C(=O)N2CCC(Cc3ccccc3)CC2)C1` (stereo not given), the cytotoxicity is 0.4% (inactive). Then `O=C(Nc1ccc2c(c1)OCO2)C1CC(c2ccccc2Cl)=NO1` (stereo not given), with 5.2% (inactive).

Take `Cc1cc(C(=O)CSc2nnc(NCc3ccccc3)s2)c(C)n1C`: the cytotoxicity is 58% (active). Under `O=C(O)C1CC(=O)N(c2ccc(F)c(F)c2)C1` (stereo not given) stands -4.7% (inactive). For `O=c1[nH]c2ccccc2n1CCCOc1ccccc1`, the cytotoxicity is 5% (inactive). Then `COCCOC(=O)c1c(C)oc2ccc(NS(=O)(=O)c3ccccc3)cc12`, with 12.7% (inactive); and `CC(C)NS(=O)(=O)c1ccc(CCC(=O)O)cc1`, with -5.7% (inactive). Under `O=C(Nc1cc(Cl)ccc1O)c1cc2n(n1)C(C(F)(F)F)CC(c1ccc3c(c1)OCO3)N2` (stereo not given) stands -8.7% (inactive).

In the case of `Oc1ccc(CNc2ccccc2F)c2cccnc12`, the cytotoxicity was -4.7% (inactive). Take `CCCc1nc(SCC(=O)N2CCN(c3ccccc3)CC2)c2c(=O)n(C)c(=O)n(C)c2n1`: the cytotoxicity is 0% (inactive). Under `CCOC(=O)c1ccc(NC(=O)N2CCc3ccccc32)cc1` stands 5.4% (inactive).

Take `CCOC(=O)c1[nH]c2ccc(F)cc2c1NC(=O)CN1CCN(C/C=C/c2ccccc2)CC1`: the cytotoxicity is 64.9% (active). Under `Cn1c(=O)c(=O)n(C)c2cc(S(=O)(=O)N3CCN(c4cccc(C(F)(F)F)c4)CC3)ccc21` stands 71.5% (active); under `Brc1cnn(-c2nc(N3CCOCC3)nc(N3CCOCC3)n2)c1`, 5.8% (inactive); under `CCn1c2ccccc2c2cc(C3C(C#N)=C(C)NC(C)=C3C#N)ccc21`, -2.6% (inactive). Then `O=C(O)CCC(=O)Nc1ccccc1C(=O)NC1CCCCC1`, with -16.8% (inactive). `S=C1SCN(CCN2CCOCC2)CN1Cc1ccccc1`: the cytotoxicity is 60.6% (active). As to `Clc1ccccc1CNc1ncnc2nc[nH]c12`, the cytotoxicity is 3.9% (inactive). Under `CC(=O)C1=C(O)C(=O)N(Cc2ccco2)C1c1ccccc1` (stereo not given) stands -10.9% (inactive). Under `Cc1sc2nc3n(c(=O)c2c1C)CCCS3` stands 3.5% (inactive). Then `CCOC(=O)CC(=O)Nc1nc2ccccc2s1`, with 1.7% (inactive).

As for `N=c1c2c(n(Cc3ccc(Cl)cc3)c3c1CCC3)CCC2`, the cytotoxicity is 34% (inactive). Under `Cc1ccc(N2CCN(c3ccc(C)cc3)C2c2ccncc2)cc1` stands -18.2% (inactive); under `COC(=O)/C(=C1/Oc2cc3c(cc2S1)OCO3)C(F)(F)F`, -28.2% (inactive); under `CCOC(=O)c1sc(Nc2nc3c(OC)cccc3s2)nc1C`, 63.9% (active).

Regarding `Cc1cc(NC(=O)c2cc3n(n2)C(C(F)(F)F)CC(c2ccc(Cl)c(Cl)c2)N3)no1` (stereo not given), the cytotoxicity was 2.8% (inactive). Then `CCC(C)n1cnc2c(c1=O)c1nc3ccccc3nc1n2-c1ccc2c(c1)OCCO2` (stereo not given), with -13.4% (inactive).

Turning to `O=C(Nc1cc(C(F)(F)F)ccc1Cl)C1CCN(c2nnc(-n3cccc3)s2)CC1`, the cytotoxicity is -14.7% (inactive). Under `O=C(CCCn1c(=S)[nH]c2ccccc2c1=O)N1CCOCC1` stands -24.3% (inactive); under `CCOC(=O)C1=C(CSc2nc3c(cc2C#N)CCC3)OC(N)=C(C#N)C1c1ccccc1` (stereo not given), 101% (active).

In the case of `Cc1ccc(C(=O)CSC2=C(C#N)C(c3ccco3)CC(=O)N2)c(C)c1` (stereo not given), the cytotoxicity was -3% (inactive). Under `Cc1c(S(=O)(=O)N2CCN(c3cccc(C(F)(F)F)c3)CC2)c(=O)n(C)c(=O)n1C` stands 5.2% (inactive).
